Screening data as filed in PubChem.
ABHD5 PLIN5 PPI – ABHD5-PLIN5 interaction inhibitors, primary screen, cell lysate, split luciferase complementation, luminescence. Perilipin-5 (Homo sapiens) + 1-acylglycerol-3-phosphate O-acyltransferase ABHD5 (Homo …. Split G. princeps luciferase complementation, 4 h. inhibition, % at 4 µM. 360,000 compounds, 0.78% hits;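 active = inhibition above the mean inhibition across every tested compound plus 3 SD, cut at about 22% in these data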;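 note: 0% = DMSO only wells and the 100% control is not disclosed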
rCAG binder – binders of r(CAG) RNA repeats, primary screen, biochemical, fluorescence; AID 651821, 2012; inhibition, % at 3 µM; r(CAG) RNA repeat, TO-PRO-1 dye displacement fluorescence; 370,000 compounds, 1.3% hits;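 active = inhibition above the plate cutoff, the mean of all test compounds on that plate plus 3 SD, cut at about 35% in these data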;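 note: 0% = DMSO alone and 100% = 100 µM mitoxantrone as full dye displacement; higher means more dye released from RNA so lower well fluorescence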
Rtt109 Vps75 – inhibitors of C. albicans Rtt109/Vps75 HAT, primary screen, biochemical, ThioGlo CoA-SH fluorescence, plate reader. Histone acetyltransferase RTT109 (Candida albicans (strain SC5314 / ATCC MYA-2876)), …. purified Rtt109/Vps75, 4 h. inhibition, % at 34.9 µM. 330,000 compounds, 0.16% hits. AID 540336, 2011;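 active = inhibition of at least 50% in every replicate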
LANA-H2B inh – blockers of LANA interaction with H2A/H2B – biochemical, FP readout, HTS, primary screen | Protein LANA1 (Human herpesvirus 8 type P (isolate GK18)), Q9QR71 | cell-free LANA-H2A/H2B peptide, fluorescence polarization | inhibition, % (no concentration beside the values) | 320,000 compounds, 0.6% hits | AID 2629, 2010; in the data active = inhibition mostly above about 10%, no sharp cut-off; inactive = mostly below about 6.7%
PRMT1 inh – PRMT1 methyltransferase inhibitors, primary screen, biochemical, fluorescence polarization | 370,000 compounds, 1.3% hits | inhibition, % at 2.79 µM | recombinant PRMT1, activity-based probe fluorescence polarization;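 active = inhibition above about 21% made by adding two undisclosed values, limit read from the data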
Target sequence (Q99873 whole entry, looked up): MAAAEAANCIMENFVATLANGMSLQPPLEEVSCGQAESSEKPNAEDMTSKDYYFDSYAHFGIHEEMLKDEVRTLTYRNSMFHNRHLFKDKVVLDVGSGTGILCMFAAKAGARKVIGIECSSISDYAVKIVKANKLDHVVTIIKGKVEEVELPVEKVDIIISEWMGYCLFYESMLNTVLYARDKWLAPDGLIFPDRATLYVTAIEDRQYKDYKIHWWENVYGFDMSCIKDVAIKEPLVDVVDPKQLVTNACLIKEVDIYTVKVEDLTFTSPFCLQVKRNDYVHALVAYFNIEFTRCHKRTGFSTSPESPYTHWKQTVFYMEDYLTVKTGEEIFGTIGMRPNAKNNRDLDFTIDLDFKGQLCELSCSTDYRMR
ALR H2O2 inh – inhibitors of human ALR sulfhydryl oxidase, primary screen, biochemical, H2O2 detection, HRP-luminol luminescence, single point. purified ALR, DTT oxidation. inhibition, % (test concentration not listed). 290,000 compounds, 3.8% hits. AID 485317, 2010;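 active = mean replicate inhibition above about 79%, with every replicate also reaching it, limit read from the data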
Target sequence (P55789 whole entry, looked up): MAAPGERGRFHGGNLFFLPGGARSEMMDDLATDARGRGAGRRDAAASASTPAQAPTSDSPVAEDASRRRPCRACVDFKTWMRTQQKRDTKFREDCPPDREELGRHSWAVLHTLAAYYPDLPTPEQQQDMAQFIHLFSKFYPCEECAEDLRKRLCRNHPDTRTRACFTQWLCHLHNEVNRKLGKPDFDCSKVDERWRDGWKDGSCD
An asterisk follows results filed as active; i = inactive; ? = inconclusive; / = not tested or not shown; + = active, no number; ! = repeats disagree. Sampled rows, rich in hits. Any-hit rate of the full collection: about 5.9%.

SMILES	ABHD5 PLIN5 PPI	rCAG binder	Rtt109 Vps75	LANA-H2B inh	PRMT1 inh	ALR H2O2 inh
Nn1c(SCC(=O)Nc2ccc3c(c2)OCO3)nncc1=O	-12.0	3.8	7.3	3.4	11.6	98.3*
CCNC(=S)NNC(=O)CSc1nnc(SCc2cccc3ccccc23)s1	/	26.6	/	/	10.1	/
CC1=C([N+](=O)[O-])C(c2ccc(O)c(O)c2)NC(=O)N1 (centres undefined)	0.4	-1.9	0.2	1.3	6.2	98.7*
CC(C)(C)c1nnc(N/N=C/c2cc(Br)ccc2O)n(N)c1=O	5.2	4.2	-32.8	+	-2.4	-8.7
Cc1cc2nc(-c3ccco3)c(Cc3cccc(Cl)c3)n2c(C)c1Br	25.9*	33.9	/	/	20.4	/
CCn1c(C)cc(/C=C2/SC(=S)N(CC(=O)O)C2=O)c1C	-0.6	16.2	5.9	-2.5	-0.7	99.1*
Cc1ccc(-c2cccc3[nH]cc(C)c23)s1	/	2.7	/	/	-0.7	/
Cc1nn(-c2ccccc2)c2sc(C(=O)NC3CCCc4ccccc43)cc12 (centres undefined)	/	9.9	/	/	0.0	/
O=C(CCC(=O)Nc1ccc(F)cc1)N/N=C/c1ccc(O)cc1	-1.7	-2.7	3.2	-1.4	5.4	99.2*
Cc1cc(C)cc(NC(=O)OC2CC3CC2[C@H]2CCCCN2[C@H]3Cc2ccccc2)c1 (some centres undefined)	/	5.6	/	/	-6.3	/
CCCC(=O)Nc1ccc(Nc2ccccc2)cc1	-0.2	-1.7	-10.9	3.2	-0.1	99.2*
Cc1ccc(CN2CCCCC(NC(=O)Nc3ccccc3-c3ccccc3)C2=O)cc1 (centres undefined)	/	2.3	/	/	-4.4	/
O=C(CSc1nc2ccc(Nc3nc(N4CCOCC4)nc(N4CCOCC4)n3)cc2s1)N1CCOCC1	-4.2	-2.5	4.7	1.0	2.1	?
CCCCCCN1CCN(C2CN(Cc3cn(Cc4ccc(C)cc4)nn3)S(=O)(=O)C2)CC1 (centres undefined)	-13.0	-0.9	/	/	-0.8	/
COc1ccc2c(c1)Sc1ccccc1N2CCN(C)C	8.2	/	17.8	0.2	/	98.2*
O=C(Nc1cccc(F)c1)c1cccnc1N1CCOCC1	-5.1	-0.7	-5.8	0.4	3.4	85.4*
COc1ccc(C(=O)c2ccc(OC)cc2OC)cc1	-0.2	-2.4	-6.8	3.5	-1.0	2.7
Cc1cccc(NC(=O)COc2ccccc2C(=O)NC(C)c2ccccc2)c1 (centres undefined)	2.4	/	1.9	2.8	/	/
O=C(/C=C/c1cccc([N+](=O)[O-])c1)c1ccc2c(c1)OCCO2	22.8*	3.5	-3.3	-3.0	2.0	95.8*
CC(=C/C(=O)O)/C=C/c1ccc(Cl)o1	10.0	7.0	-8.3	1.1	10.0	-0.5
CC(NC(=O)/C(C#N)=C/c1ccco1)c1ccccc1 (centres undefined)	-0.2	2.9	2.9	2.7	5.7	3.6
CC(=O)C1=C(c2ccccc2)NC(=O)NC1c1ccc2c(c1)OCO2 (centres undefined)	14.2	-0.2	4.7	0.2	-0.8	-10.7
Cc1ccc(NC(=O)CSc2nnc(-c3cccnc3)n2Cc2ccco2)c(C)c1	/	3.1	/	/	-1.8	/
CC1(C(=O)NS(=O)(=O)Cc2ccccc2)CCN1C(=O)C/C=C/c1ccccc1 (centres undefined)	8.2	14.2	/	/	-0.9	/
CC(C)(C)C(=O)NC1CCCCN(Cc2cccc(Cl)c2)C1=O (centres undefined)	/	0.5	/	/	-1.7	/
SMILES	ABHD5 PLIN5 PPI	rCAG binder	Rtt109 Vps75	LANA-H2B inh	PRMT1 inh	ALR H2O2 inh
O=C(Cn1ncc(Cl)c(Cl)c1=O)NCC1CCCCC1	10.9	6.6	-5.5	-3.6	3.2	95.0*
NC(=S)c1ccc[n+]([O-])c1	-7.5	2.4	12.1	/	59.1*	/
CC(=O)C[C@H](O)CC(=O)[C@@H]1OC(=O)[C@H](C)C/C=C\Cc2ccccc21	-4.7	7.9	2.9	+	3.0	-0.9
Cn1c(N)c(N2CCN(c3ccccc3)CC2)c(=O)[nH]c1=O	1.6	-2.9	4.2	2.3	-2.1	98.4*
O=C(CSC1=Nc2ccccc2C2CC=NN12)NCc1ccco1 (centres undefined)	-9.4	7.6	-2.0	3.7	3.1	98.6*
CCNC(=O)Nc1nc2ccccc2s1	1.4	-1.0	-10.7	-2.7	-1.4	-0.4
CC(C)N1CCC1(C)C(=O)Nc1nccc2cccnc12 (centres undefined)	-6.4	-2.0	/	/	2.9	/
CCCCN(CCCC)Cc1cc(=O)oc2cc(OC)c(Cl)cc12	0.3	7.6	/	/	-0.3	/
Clc1ccc(/C=N/c2c(-c3ccco3)nc3ccccn23)cc1	19.9	6.4	-10.2	4.6	14.4	/
CC(=O)C1=C(C)N(CC(C)C)C(=S)NC1c1ccc(Br)cc1 (centres undefined)	/	0.1	/	/	8.0	/
O=C(O)c1ccc2c(c1)C(=O)/C(=C\c1ccco1)C2=O	1.7	17.6	-2.8	4.3	34.5*	32.8
O=C(C1CCCN1S(=O)(=O)c1cccc2cccnc12)N1CCN(c2ccccc2)CC1 (centres undefined)	7.8	7.1	12.2	5.3	-0.8	87.6*
O=C(CC(c1ccccc1)(c1ccccc1)c1ccccc1)N[C@@H](Cc1ccccc1)C(=O)O	1.8	25.9	1.4	16.1*	-0.7	/
COc1ccc(-c2csc(NC3=NCCCCC3)n2)cc1	-0.3	0.5	4.1	3.5	-0.2	97.7*
CCOC(=O)c1oc2ccccc2c1CN1CCN(c2ccccc2)CC1	-5.5	1.6	8.9	-0.1	1.3	94.0*
CCOC(=O)c1c(C)n(-c2ccc(C)cc2)c2ccc(OCC(O)CNCCCO)cc12 (centres undefined)	11.7	9.8	67.4*	-1.7	-1.3	/
O=c1c2cc(F)ccc2sn1-c1ccc(F)cc1	32.6*	/	?	0.2	/	-0.7
COc1cc(/C=C/C2=NC(=O)C(C)(C)O2)ccc1O	/	/	/	5.5	/	98.9*
Cc1ccccc1NC(=S)N1CCC(C(=O)c2ccc(F)cc2)CC1	2.4	2.2	-0.9	28.4*	-4.2	-7.1
COc1ccc(NC(=O)CSc2nccn2Cc2ccco2)c(OC)c1	-1.5	-5.6	-7.4	0.4	2.0	53.2
